Experimental findings from paper PMC8384837, “Expanding the binding specificity for RNA recognition by a PUF domain” are described below.

Test in all cases: yeast three-hybrid, YBZ-1, SC-Leu-His + 0.5 mM 3-AT, 4 days
Holding throughout (details): tags: N-Gal4 AD-HA kept; label: inside an RPR1-promoter hybrid RNA with tandem MS2 sites; ssRNA

The target of experiment [1] is PUM1 PUF domain R3-RCG (Homo sapiens, UniProt Q14671 828-1176, C935R;R936C;Q939G). An outline of the steps:
(§1)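 A centromeric plasmid in strain YBZ-1 co-expressed Pumilio-1 PUF domain libraries, randomized at the three base-contacting residues of each repeat, with matching RNA elements; the strain carries a LexA–MS2 coat fusion and a HIS3 reporter. After four days on SC-Leu (input) or SC-Leu-His + 0.5 mM 3-AT (selection), the repeat regions were PCR-amplified and Illumina-sequenced. The interaction score is the log change in variant frequency from input to selection, using log2 and a pseudocount of 1 where absent.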

Experiment [2] addresses PUM1 PUF domain R3-LSA (Homo sapiens, UniProt Q14671 828-1176, C935L;R936S;Q939A). An outline of the steps: as §1
The target in experiment [3] is PUM1 PUF domain R4-SYP (Homo sapiens, UniProt Q14671 828-1176, N971S;H972Y;Q975P). A digest of the protocol: as §1
PUM1 PUF domain R4-SYP, sequence (Q14671 828-1176 N971S/H972Y/Q975P): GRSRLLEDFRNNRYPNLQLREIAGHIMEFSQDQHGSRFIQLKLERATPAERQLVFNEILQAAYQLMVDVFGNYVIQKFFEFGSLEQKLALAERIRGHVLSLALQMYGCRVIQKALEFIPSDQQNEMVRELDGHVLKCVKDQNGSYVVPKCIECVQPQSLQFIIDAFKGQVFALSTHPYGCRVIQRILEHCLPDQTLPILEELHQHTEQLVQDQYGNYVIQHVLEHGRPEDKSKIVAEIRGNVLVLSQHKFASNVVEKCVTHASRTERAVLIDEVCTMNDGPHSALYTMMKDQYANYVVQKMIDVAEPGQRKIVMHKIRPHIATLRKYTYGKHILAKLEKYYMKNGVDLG
In experiment [4] the target is PUM1 PUF domain R4-MRG (Homo sapiens, UniProt Q14671 828-1176, N971M;H972R;Q975G). An outline of the steps:
as §1

Experiment [5] deals with PUM1 PUF domain R4-ARR (Homo sapiens, UniProt Q14671 828-1176, N971A;H972R;Q975R). An outline of the steps:
as §1

Experiment [6] concerns the target PUM1 PUF domain R4-DFC (Homo sapiens, UniProt Q14671 828-1176, N971D;H972F;Q975C). An outline of the steps:
as §1

For experiment [7], the target named is PUM1 PUF domain R4-RYP (Homo sapiens, UniProt Q14671 828-1176, N971R;H972Y;Q975P). An outline of the steps:
as §1

Experiment [8] concerns the target PUM1 PUF domain R4-SNQ (Homo sapiens, UniProt Q14671 828-1176, N971S;H972N). A digest of the protocol:
as §1

Experiment [9] deals with PUM1 PUF domain R5-LQR (Homo sapiens, UniProt Q14671 828-1176, C1007L;R1008Q;Q1011R). An outline of the steps: as §1
PUM1 PUF domain R5-LQR, sequence (Q14671 828-1176 C1007L/R1008Q/Q1011R): as the sequence (Q14671 828-1176 N971S/H972Y/Q975P) above, with S144N, Y145H, P148Q, C180L, R181Q, Q184R counted along it
The target in experiment [10] is PUM1 PUF domain R5-ERV (Homo sapiens, UniProt Q14671 828-1176, C1007E;Q1011V). An outline of the steps: as §1
PUM1 PUF domain R5-ERV, sequence (Q14671 828-1176 C1007E/Q1011V): as the sequence (Q14671 828-1176 N971S/H972Y/Q975P) above, with S144N, Y145H, P148Q, C180E, Q184V counted along it
For experiment [11], the target named is PUM1 PUF domain R2-QWR (Homo sapiens, UniProt Q14671 828-1176, N899Q;Y900W;Q903R). An outline of the steps:
as §1

The target of experiment [12] is PUM1 PUF domain R8-KKK (Homo sapiens, UniProt Q14671 828-1176, N1122K;Y1123K;Q1126K). A digest of the protocol:
as §1

The target in experiment [13] is PUM1 PUF domain R5-FHI (Homo sapiens, UniProt Q14671 828-1176, C1007F;R1008H;Q1011I). A digest of the protocol: as §1
PUM1 PUF domain R5-FHI, sequence (Q14671 828-1176 C1007F/R1008H/Q1011I): as the sequence (Q14671 828-1176 N971S/H972Y/Q975P) above, with S144N, Y145H, P148Q, C180F, R181H, Q184I counted along it
In experiment [14] the target is PUM1 PUF domain R5-QKV (Homo sapiens, UniProt Q14671 828-1176, C1007Q;R1008K;Q1011V). A digest of the protocol:
as §1

Experiment [15] deals with PUM1 PUF domain R2-RTQ (Homo sapiens, UniProt Q14671 828-1176, N899R;Y900T). A digest of the protocol: as §1
PUM1 PUF domain R2-RTQ, sequence (Q14671 828-1176 N899R/Y900T): as the sequence (Q14671 828-1176 N971S/H972Y/Q975P) above, with N72R, Y73T, S144N, Y145H, P148Q counted along it
Experiment [16] addresses PUM1 PUF domain R4-PRC (Homo sapiens, UniProt Q14671 828-1176, N971P;H972R;Q975C). A digest of the protocol: as §1
The target in experiment [17] is PUM1 PUF domain R3-NAL (Homo sapiens, UniProt Q14671 828-1176, C935N;R936A;Q939L). A digest of the protocol:
as §1

The target in experiment [18] is PUM1 PUF domain R3-VRY (Homo sapiens, UniProt Q14671 828-1176, C935V;Q939Y). A digest of the protocol:
as §1

Experiment [19] deals with PUM1 PUF domain R8-KWS (Homo sapiens, UniProt Q14671 828-1176, N1122K;Y1123W;Q1126S). An outline of the steps: as §1
PUM1 PUF domain R8-KWS, sequence (Q14671 828-1176 N1122K/Y1123W/Q1126S): as the sequence (Q14671 828-1176 N971S/H972Y/Q975P) above, with S144N, Y145H, P148Q, N295K, Y296W, Q299S counted along it
Experiment [20] concerns the target PUM1 PUF domain R5-THL (Homo sapiens, UniProt Q14671 828-1176, C1007T;R1008H;Q1011L). An outline of the steps: as §1

PUM1 PUF domain R4-MRG, sequence (Q14671 828-1176 N971M/H972R/Q975G): as the sequence (Q14671 828-1176 N971S/H972Y/Q975P) above, with S144M, Y145R, P148G counted along it
PUM1 PUF domain R3-RCG, sequence (Q14671 828-1176 C935R/R936C/Q939G): as the sequence (Q14671 828-1176 N971S/H972Y/Q975P) above, with C108R, R109C, Q112G, S144N, Y145H, P148Q counted along it
PUM1 PUF domain R4-RYP, sequence (Q14671 828-1176 N971R/H972Y/Q975P): as the sequence (Q14671 828-1176 N971S/H972Y/Q975P) above, with S144R counted along it
PUM1 PUF domain R3-LSA, sequence (Q14671 828-1176 C935L/R936S/Q939A): as the sequence (Q14671 828-1176 N971S/H972Y/Q975P) above, with C108L, R109S, Q112A, S144N, Y145H, P148Q counted along it
PUM1 PUF domain R4-SNQ, sequence (Q14671 828-1176 N971S/H972N): as the sequence (Q14671 828-1176 N971S/H972Y/Q975P) above, with Y145N, P148Q counted along it
PUM1 PUF domain R3-VRY, sequence (Q14671 828-1176 C935V/Q939Y): as the sequence (Q14671 828-1176 N971S/H972Y/Q975P) above, with C108V, Q112Y, S144N, Y145H, P148Q counted along it
PUM1 PUF domain R5-QKV, sequence (Q14671 828-1176 C1007Q/R1008K/Q1011V): as the sequence (Q14671 828-1176 N971S/H972Y/Q975P) above, with S144N, Y145H, P148Q, C180Q, R181K, Q184V counted along it
PUM1 PUF domain R4-ARR, sequence (Q14671 828-1176 N971A/H972R/Q975R): as the sequence (Q14671 828-1176 N971S/H972Y/Q975P) above, with S144A, Y145R, P148R counted along it
PUM1 PUF domain R3-NAL, sequence (Q14671 828-1176 C935N/R936A/Q939L): as the sequence (Q14671 828-1176 N971S/H972Y/Q975P) above, with C108N, R109A, Q112L, S144N, Y145H, P148Q counted along it
PUM1 PUF domain R5-THL, sequence (Q14671 828-1176 C1007T/R1008H/Q1011L): as the sequence (Q14671 828-1176 N971S/H972Y/Q975P) above, with S144N, Y145H, P148Q, C180T, R181H, Q184L counted along it
PUM1 PUF domain R4-PRC, sequence (Q14671 828-1176 N971P/H972R/Q975C): as the sequence (Q14671 828-1176 N971S/H972Y/Q975P) above, with S144P, Y145R, P148C counted along it
PUM1 PUF domain R2-QWR, sequence (Q14671 828-1176 N899Q/Y900W/Q903R): as the sequence (Q14671 828-1176 N971S/H972Y/Q975P) above, with N72Q, Y73W, Q76R, S144N, Y145H, P148Q counted along it
PUM1 PUF domain R8-KKK, sequence (Q14671 828-1176 N1122K/Y1123K/Q1126K): as the sequence (Q14671 828-1176 N971S/H972Y/Q975P) above, with S144N, Y145H, P148Q, N295K, Y296K, Q299K counted along it
PUM1 PUF domain R4-DFC, sequence (Q14671 828-1176 N971D/H972F/Q975C): as the sequence (Q14671 828-1176 N971S/H972Y/Q975P) above, with S144D, Y145F, P148C counted along it

For “GGCUAGAACUAGUGGAUCCCCCGGCGCCCGGCGGCUCGAGCCCGGGUAAGUGUAAUUAGUCUGCAUGCCGCCGGGCGCCAUGCCUGCAGGUCGACUCUAGAAAACAUG”, the figures for the binding signal in experiment [1] and in [2] were 3.58 log2 enrichment (interaction score) and 2.8 log2 enrichment (interaction score), respectively.

Take “GGCUAGAACUAGUGGAUCCCCCGGCGCCCGGCGGCUCGAGCCCGGGUAAGUGUAAGUAGUCUGCAUGCCGCCGGGCGCCAUGCCUGCAGGUCGACUCUAGAAAACAUG”: the values for the binding signal in [1] and in experiment [2] were 2.96 log2 enrichment (interaction score) and 4.84 log2 enrichment (interaction score), respectively.

For “GGCUAGAACUAGUGGAUCCCCCGGCGCCCGGCGGCUCGAGCCCGGGUAAGUGUACAUAGUCUGCAUGCCGCCGGGCGCCAUGCCUGCAGGUCGACUCUAGAAAACAUG”, the binding signal is 6.78 log2 enrichment (interaction score) in [3], 1.34 log2 enrichment (interaction score) in experiment [4], 2.99 log2 enrichment (interaction score) in experiment [5] and 5.67 log2 enrichment (interaction score) in experiment [6].

Take “GGCUAGAACUAGUGGAUCCCCCGGCGCCCGGCGGCUCGAGCCCGGGUAAGUGUAUAUAGUCUGCAUGCCGCCGGGCGCCAUGCCUGCAGGUCGACUCUAGAAAACAUG”: the binding signal in [3] is 6.95 log2 enrichment (interaction score); in experiment [4], 1.61 log2 enrichment (interaction score); in experiment [7], 2.78 log2 enrichment (interaction score); in experiment [8], 4.52 log2 enrichment (interaction score).

For “GGCUAGAACUAGUGGAUCCCCCGGCGCCCGGCGGCUCGAGCCCGGGUAAGUGUCAAUAGUCUGCAUGCCGCCGGGCGCCAUGCCUGCAGGUCGACUCUAGAAAACAUG”, the binding signal is 3.47 log2 enrichment (interaction score) in [9] and 2.93 log2 enrichment (interaction score) in experiment [10].

As for “GGCUAGAACUAGUGGAUCCCCCGGCGCCCGGCGGCUCGAGCCCGGGUAAGUGUGAAUAGUCUGCAUGCCGCCGGGCGCCAUGCCUGCAGGUCGACUCUAGAAAACAUG”, the binding signal in [10] was 3.34 log2 enrichment (interaction score).

As to “GGCUAGAACUAGUGGAUCCCCCGGCGCCCGGCGGCUCGAGCCCGGGUAAGUGUAAACAGUCUGCAUGCCGCCGGGCGCCAUGCCUGCAGGUCGACUCUAGAAAACAUG”, in experiment [11], the binding signal is 4.86 log2 enrichment (interaction score).

On to “GGCUAGAACUAGUGGAUCCCCCGGCGCCCGGCGGCUCGAGCCCGGGUAAGCGUAAAUAGUCUGCAUGCCGCCGGGCGCCAUGCCUGCAGGUCGACUCUAGAAAACAUG”, for which the binding signal in [12] was 3.81 log2 enrichment (interaction score).

Regarding “GGCUAGAACUAGUGGAUCCCCCGGCGCCCGGCGGCUCGAGCCCGGGUAAGUGUUAAUAGUCUGCAUGCCGCCGGGCGCCAUGCCUGCAGGUCGACUCUAGAAAACAUG”, the binding signal in experiment [13] is 2.85 log2 enrichment (interaction score); in experiment [9], 2.83 log2 enrichment (interaction score); in experiment [14], 2.71 log2 enrichment (interaction score).

Turning to “GGCUAGAACUAGUGGAUCCCCCGGCGCCCGGCGGCUCGAGCCCGGGUAAGUGUAAAAAGUCUGCAUGCCGCCGGGCGCCAUGCCUGCAGGUCGACUCUAGAAAACAUG”, the binding signal in experiment [15] was 2.44 log2 enrichment (interaction score).

As to “GGCUAGAACUAGUGGAUCCCCCGGCGCCCGGCGGCUCGAGCCCGGGUAAGUGUAAAUAGUCUGCAUGCCGCCGGGCGCCAUGCCUGCAGGUCGACUCUAGAAAACAUG”, the binding signal in [16] was 2.48 log2 enrichment (interaction score); in experiment [9], 1.81 log2 enrichment (interaction score); in experiment [10] it was 5.11 log2 enrichment (interaction score); in [17], 3.24 log2 enrichment (interaction score); in experiment [1] it was 0.63 log2 enrichment (interaction score); in experiment [4], 2.56 log2 enrichment (interaction score). Also, the binding signal was 5.03 log2 enrichment (interaction score) in experiment [7], 4.24 log2 enrichment (interaction score) in experiment [18], 3.68 log2 enrichment (interaction score) in experiment [19] and 4.39 log2 enrichment (interaction score) in [20].
